PubChem BioAssay
A number with no mark means an inactive call.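 How the source made its calls, unless noted: active means mean inhibition over 43.08%, the solvent-only control mean plus 3 SD; inactive means the rest.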

Columns and labels:
[1] = target: Nuclear receptor coactivator 3 (Homo sapiens) (UniProt Q9Y6Q9); test: SRC3 coactivator transcriptional activity inhibitors, confirmation, cell-based, luminescence, quadruplicate (AID 588792); settings: HEK293 GAL4-SRC3 luciferase reporter, at 3.6 µM, stronger effect = higher value;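 further: 0% = DMSO treated cells and 100% = gossypol at 36 µM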
Sequence of Nuclear receptor coactivator 3 (Homo sapiens) (Q9Y6Q9 whole entry, looked up, the tested form may be a part): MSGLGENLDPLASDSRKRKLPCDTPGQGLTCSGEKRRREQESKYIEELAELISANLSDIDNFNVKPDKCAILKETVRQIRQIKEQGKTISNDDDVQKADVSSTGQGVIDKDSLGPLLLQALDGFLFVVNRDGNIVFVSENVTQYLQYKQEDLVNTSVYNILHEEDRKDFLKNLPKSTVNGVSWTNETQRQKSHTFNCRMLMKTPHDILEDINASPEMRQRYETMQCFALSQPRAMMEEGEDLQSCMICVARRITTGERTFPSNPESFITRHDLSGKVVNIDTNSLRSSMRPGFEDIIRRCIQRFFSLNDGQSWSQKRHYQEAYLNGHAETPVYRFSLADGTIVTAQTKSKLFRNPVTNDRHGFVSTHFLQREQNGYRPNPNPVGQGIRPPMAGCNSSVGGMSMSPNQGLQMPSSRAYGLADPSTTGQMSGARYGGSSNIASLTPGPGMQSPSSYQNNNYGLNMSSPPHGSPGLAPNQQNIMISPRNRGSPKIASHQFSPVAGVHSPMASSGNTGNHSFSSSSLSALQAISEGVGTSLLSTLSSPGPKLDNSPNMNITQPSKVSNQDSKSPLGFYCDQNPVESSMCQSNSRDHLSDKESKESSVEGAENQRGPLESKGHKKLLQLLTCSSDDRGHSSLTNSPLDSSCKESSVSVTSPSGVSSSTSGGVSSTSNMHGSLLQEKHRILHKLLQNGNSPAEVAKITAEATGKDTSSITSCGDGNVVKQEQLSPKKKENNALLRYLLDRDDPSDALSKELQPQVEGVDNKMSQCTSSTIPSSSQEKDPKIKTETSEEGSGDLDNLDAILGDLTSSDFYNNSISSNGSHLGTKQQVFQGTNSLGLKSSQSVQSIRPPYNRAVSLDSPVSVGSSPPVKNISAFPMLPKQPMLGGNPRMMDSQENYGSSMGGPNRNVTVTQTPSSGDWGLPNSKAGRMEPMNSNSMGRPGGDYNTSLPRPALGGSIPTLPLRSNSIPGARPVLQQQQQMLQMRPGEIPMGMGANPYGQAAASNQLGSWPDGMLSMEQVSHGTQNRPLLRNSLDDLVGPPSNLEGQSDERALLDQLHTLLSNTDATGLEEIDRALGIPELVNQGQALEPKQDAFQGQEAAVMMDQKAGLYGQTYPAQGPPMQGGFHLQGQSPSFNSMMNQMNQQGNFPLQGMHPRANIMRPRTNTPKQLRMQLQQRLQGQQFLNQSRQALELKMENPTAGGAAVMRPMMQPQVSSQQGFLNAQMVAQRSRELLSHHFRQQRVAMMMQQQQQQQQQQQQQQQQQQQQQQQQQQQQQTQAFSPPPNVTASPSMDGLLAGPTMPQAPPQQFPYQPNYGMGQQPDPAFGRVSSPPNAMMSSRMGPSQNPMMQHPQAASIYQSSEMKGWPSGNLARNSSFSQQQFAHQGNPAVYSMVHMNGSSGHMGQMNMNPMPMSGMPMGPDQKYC

[2] = test system: transactivating tegument protein VP16 (Human herpesvirus 1), Gal4-VP16 luciferase reporter; test: VP16 transactivation inhibitors, counter-screen for SRC3 inhibitor project, cell-based, luminescence, high throughput (AID 588794; in the data active means inhibition above about 30%); settings: mammalian cells, VP16-driven luciferase reporter luminescence; at 3.6 µM; stronger effect = higher value

| Structure (SMILES) | inhibition [1] | inhibition [2] |
| --- | --- | --- |
| CC(C)(CC(=O)O)CC(=O)Nc1ccc(Oc2ccc(C(C)(C)C)cc2)nc1 | 3.47% | 0.08% |
| O=[N+]([O-])c1ccccc1NC1CCN(Cc2ccccc2)CC1 | -4.81% | 0.87% |
| Cc1ccc(NS(=O)(=O)c2ccc(OCC(=O)NCc3ccncc3)cc2)cc1 | 8.87% | 6.6% |
| CN1/C(=C\C(=O)C[n+]2cccc(Br)c2)C(C)(C)c2ccccc21 | 25.3% | 21.2% |
| S=C(N/N=C/c1ccc2ncccc2c1)Nc1cccnc1 | -1.24% | -17.5% |
| COc1ccc(C)cc1NC(=O)c1nnn(Cc2cccc(F)c2)c1N | 22.3% | 26.1% |
| COc1cc(C(=O)N/N=C/c2coc3ccc(Cl)cc3c2=O)ccc1O | 24.2% | 15.9% |
| Cc1ccc(-c2nc(CS(=O)CC(=O)NCCCN3CCN(Cc4ccccc4)CC3)c(C)o2)cc1 (centres undefined) | 20.1% | 8.49% |
| CCCCNC1C(CC)C(CCC)C(C#N)(C#N)C1(C#N)C#N (centres undefined) | 3.79% | 20% |
| Nc1ncnc(Sc2ccc(Cl)cc2)c1[N+](=O)[O-] | 13.4% | 9.09% |
| COc1cccc(N2CCN(CC(=O)Nc3ccccc3C(=O)NCc3ccccc3)CC2)c1 | -32.3% | 7.53% |
| Cc1cccc(NC(=O)c2cc(-c3ccccn3)nc3ccccc23)c1C | -9.5% | 8.29% |
